Experimental data taken from PubChem BioAssay (Tox21).
Records with an inconclusive call do not appear. Calls of active or inactive are those of the source. Unless noted, calls follow the shape of the dose curve; as a rule, active = well fitted curve in the direction sought with a large enough effect in the repeat runs; inconclusive = weak or mixed curves; inactive = no such curve, though single readings can be large; an effect the other way counts as inactive or inconclusive.

Legend:
[1] = qHTS assay to identify small molecule agonists of the estrogen receptor beta (ER-beta) signaling pathway - cell viability counter screen (AID 1259380); also: nearly all actives have a fitted effect of over 30% in size; also: potency is read from the fitted curve at half-maximal effect
Method in brief: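 ER-beta-UAS-bla HEK293T cells in medium with 2% charcoal-stripped FBS, pre-incubated 6 hr, then treated 16 hr at 37C. Cytotoxicity read in the same wells by CellTiter-Glo luminescence after 30 min at room temperature.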

[2] = target: Androgen receptor (Homo sapiens) (UniProt P10275); test: qHTS assay to identify small molecule agonists of the androgen receptor (AR) signaling pathway in the presence of an antagonist (AID 1259381; calls by dose curve; also: nearly all actives have a fitted effect of over 15% in size)
Androgen receptor (Homo sapiens), sequence (P10275 whole entry, looked up): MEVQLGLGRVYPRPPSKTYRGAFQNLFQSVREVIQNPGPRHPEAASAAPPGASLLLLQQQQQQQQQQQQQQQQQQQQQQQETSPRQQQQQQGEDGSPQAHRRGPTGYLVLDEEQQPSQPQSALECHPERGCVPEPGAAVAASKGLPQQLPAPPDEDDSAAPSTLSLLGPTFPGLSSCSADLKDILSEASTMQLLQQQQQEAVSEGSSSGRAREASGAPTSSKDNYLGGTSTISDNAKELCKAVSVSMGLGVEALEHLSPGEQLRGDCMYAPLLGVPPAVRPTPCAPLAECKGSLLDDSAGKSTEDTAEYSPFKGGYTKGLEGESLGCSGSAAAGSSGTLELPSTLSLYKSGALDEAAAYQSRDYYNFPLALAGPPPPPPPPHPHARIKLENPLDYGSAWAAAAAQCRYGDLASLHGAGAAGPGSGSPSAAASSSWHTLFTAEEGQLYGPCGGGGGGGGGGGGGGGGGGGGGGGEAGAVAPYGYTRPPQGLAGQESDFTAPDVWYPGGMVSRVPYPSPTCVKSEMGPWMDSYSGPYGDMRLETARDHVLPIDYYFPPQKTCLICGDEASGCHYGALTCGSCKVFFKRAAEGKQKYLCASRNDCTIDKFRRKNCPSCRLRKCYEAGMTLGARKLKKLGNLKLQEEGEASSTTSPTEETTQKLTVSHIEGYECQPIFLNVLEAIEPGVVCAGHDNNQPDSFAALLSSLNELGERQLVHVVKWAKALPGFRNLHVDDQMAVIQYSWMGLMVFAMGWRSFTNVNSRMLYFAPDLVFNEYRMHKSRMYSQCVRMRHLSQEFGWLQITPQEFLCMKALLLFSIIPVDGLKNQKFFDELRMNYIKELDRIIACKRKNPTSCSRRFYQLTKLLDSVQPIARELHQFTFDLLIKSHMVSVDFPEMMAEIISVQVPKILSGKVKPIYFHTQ
Method in brief: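 MDA-kb2 cells carrying MMTV-luciferase (AR/GR responsive), 3,000 cells/well, co-treated with 3.0 uM nilutamide final. Compounds at 15 concentrations, 16 hr at 37C without CO2. Luciferase luminescence read after 30 min with ONE-Glo.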

[3] = qHTS assay to identify small molecule antagonists of the estrogen receptor beta (ER-beta) signaling pathway - cell viability counter screen (AID 1259382); also: nearly all actives have a fitted effect of over 55% in size; also: potency is read from the fitted curve at half-maximal effect;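 as to activity change, negative = cytotoxicity: HEK293T cells carrying ER-beta-UAS-bla reporter stimulated with estradiol; series mostly up to about 92 µM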
Method in brief: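 ER-beta-UAS-bla HEK293T cells in 2% charcoal-stripped FBS medium, treated with compound plus 1 nM 17-beta-estradiol for 16 h at 37C. Viability read by CellTiter-Glo luminescence after 30 min at room temperature in the same wells.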

[4] = qHTS assay to identify small molecule agonists of the estrogen receptor alpha (ER-alpha) signaling pathway in the presence of an antagonist - cell viability counter screen (AID 1259386);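 also: cells exposed to compounds for 22 h at 37 °C before the viability read; nearly all actives have a fitted effect of over 30% in size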; also: potency is read from the fitted curve at half-maximal effect; as to activity change, negative = cytotoxicity: series mostly up to about 92 µM
Method in brief: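 Cell viability in VM7Luc4E2 cells (endogenous full-length ER-alpha) measured by CellTiter-Fluor fluorescence in the same wells as the luciferase screen. Cells pre-cultured 5 days in charcoal-stripped serum, then treated 22 h with compounds at 15 concentrations plus 10.0nM ICI-182,780.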

[5] = target: Progesterone receptor (Homo sapiens) (UniProt P06401); test: qHTS assay to identify small molecule agonists of the progesterone receptor (PR) signaling pathway (AID 1346784; calls by dose curve; also: nearly all actives have a fitted effect of over 30% in size)
Progesterone receptor (Homo sapiens), sequence (P06401 whole entry, looked up): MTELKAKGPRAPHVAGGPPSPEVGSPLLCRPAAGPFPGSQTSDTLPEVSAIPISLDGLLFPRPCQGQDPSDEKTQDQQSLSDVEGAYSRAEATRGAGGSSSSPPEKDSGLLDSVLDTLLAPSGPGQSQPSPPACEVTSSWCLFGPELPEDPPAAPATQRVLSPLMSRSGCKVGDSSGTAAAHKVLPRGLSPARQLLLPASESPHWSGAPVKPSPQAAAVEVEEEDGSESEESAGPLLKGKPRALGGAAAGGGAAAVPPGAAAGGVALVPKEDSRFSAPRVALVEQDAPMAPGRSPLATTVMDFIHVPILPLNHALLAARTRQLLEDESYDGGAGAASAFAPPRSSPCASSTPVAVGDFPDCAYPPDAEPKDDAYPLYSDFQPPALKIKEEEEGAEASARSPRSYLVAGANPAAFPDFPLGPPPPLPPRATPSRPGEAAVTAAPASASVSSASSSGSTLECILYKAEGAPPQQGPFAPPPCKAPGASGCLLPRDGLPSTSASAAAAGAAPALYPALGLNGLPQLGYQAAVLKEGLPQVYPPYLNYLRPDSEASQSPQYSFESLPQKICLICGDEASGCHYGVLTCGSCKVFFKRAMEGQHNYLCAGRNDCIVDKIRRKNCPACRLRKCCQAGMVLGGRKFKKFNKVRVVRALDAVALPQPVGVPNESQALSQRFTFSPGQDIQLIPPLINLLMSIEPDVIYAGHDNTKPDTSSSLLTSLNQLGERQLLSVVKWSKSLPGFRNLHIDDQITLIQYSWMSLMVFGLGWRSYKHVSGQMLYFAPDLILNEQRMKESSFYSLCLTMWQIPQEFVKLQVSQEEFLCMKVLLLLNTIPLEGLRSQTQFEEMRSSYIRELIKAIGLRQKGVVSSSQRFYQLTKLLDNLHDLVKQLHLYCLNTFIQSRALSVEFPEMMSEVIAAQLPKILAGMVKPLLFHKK
Method in brief: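 Seed PR-UAS-bla HEK 293T cells (2% charcoal-stripped FBS), incubate 6 hr at 37C; add compounds in DMSO, 16 hr at 37C; add LiveBLAzer B/G substrate, 2 hr RT; read fluorescence intensity.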

[6] = qHTS assay to identify small molecule antagonists of the progesterone receptor (PR) signaling pathway - cell viability counter screen (AID 1346798); also: nearly all actives have a fitted effect of over 50% in size; also: potency is read from the fitted curve at half-maximal effect; as to activity change, negative = cytotoxicity: series mostly up to about 92 µM
Method in brief: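 Measures cytotoxicity in parallel with the PR antagonist reporter read: HEK293T PR-UAS-bla cells get compound and R5020 for 16 hr, and remaining viable cells are quantified by CellTiter-Glo luminescence.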

[7] = qHTS assay to identify small molecule agonists of the progesterone receptor (PR) signaling pathway - cell viability counter screen (AID 1346799; calls by dose curve; also: nearly all actives have a fitted effect of over 45% in size; also: potency is read from the fitted curve at half-maximal effect)
Method in brief: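 Using the same plates as the PR reporter screen, HEK293T PR-UAS-bla cells received compounds for 16 hr at 37C and were then lysed with CellTiter-Glo; luminescence was read 30 min later at room temperature.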

[8] = qHTS assay to identify small molecule antagonists of the TGF-beta/Smad signaling pathway - cell viability counter screen (AID 1346824); also: nearly all actives have a fitted effect of over 50% in size; also: potency is read from the fitted curve at half-maximal effect
Method in brief: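 SBE-bla HEK 293T cells, incubated overnight, then compound plus 0.25 ng/mL TGF-beta1 (stock added) for 5 hr at 37 C. Viability was read in the same wells by CellTiter-Glo luminescence after 30 min at room temperature.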

[9] = qHTS assay to identify small molecule agonists of the TGF-beta/Smad signaling pathway - cell viability counter screen (AID 1346829); also: top concentration of the series differs between compounds; nearly all actives have a fitted effect of over 45% in size
Method in brief: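 Same-well cytotoxicity: CellTiter-Glo added after the 2 hr room-temperature beta-lactamase substrate step, luminescence measured 30 min later; cells had 5 hr of compound at 37 C.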

[10] = qHTS assay to identify small molecule agonists of the TGF-beta/Smad signaling pathway (AID 1346859; active = well fitted activation curve with a large enough effect in the signal ratio in the repeat runs, not every such curve was filed as active; the % refers to the signal ratio; also: series mostly up to about 77 µM)
Method in brief: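 Beta-lactamase reporter activity downstream of Smad binding elements was measured in stably transfected HEK 293T cells; compounds were incubated for 5 hr, substrate for 2 hr at room temperature.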

[11] = target: Thyrotropin-releasing hormone receptor (Homo sapiens) (UniProt P34981); test: qHTS assay to identify small molecule antagonists of the thyrotropin-releasing hormone receptor (TRHR) signaling pathway (AID 1346877; active = well fitted inhibition curve with a large enough effect in the repeat runs, not every such curve was filed as active; also: series mostly up to about 51 µM)
Thyrotropin-releasing hormone receptor (Homo sapiens), sequence (P34981 whole entry, looked up): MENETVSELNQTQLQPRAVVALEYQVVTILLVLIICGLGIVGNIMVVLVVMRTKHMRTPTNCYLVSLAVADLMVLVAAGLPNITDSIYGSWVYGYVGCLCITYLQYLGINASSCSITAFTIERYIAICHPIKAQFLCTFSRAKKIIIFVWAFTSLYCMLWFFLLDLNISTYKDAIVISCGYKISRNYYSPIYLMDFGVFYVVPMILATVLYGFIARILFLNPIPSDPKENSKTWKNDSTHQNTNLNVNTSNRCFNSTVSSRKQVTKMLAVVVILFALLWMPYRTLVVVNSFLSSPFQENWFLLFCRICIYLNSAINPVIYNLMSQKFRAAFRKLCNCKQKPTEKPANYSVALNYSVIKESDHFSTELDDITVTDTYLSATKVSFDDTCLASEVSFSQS
Method in brief: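 TRHR-expressing HEK293 cells loaded with calcium dye for 2 h at 37 C; compounds pre-incubated 5 min at room temperature before TRH challenge at 1 nM final. Intracellular calcium fluorescence read kinetically for 3 min; 15 concentrations in triplicate.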

[12] = target: Thyrotropin-releasing hormone receptor (Homo sapiens) (UniProt P34981); test: qHTS assay to identify small molecule agonists of the thyrotropin-releasing hormone receptor (TRHR) signaling pathway (AID 1346891; calls by dose curve; also: series mostly up to about 58 µM)
Method in brief: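 Overnight-plated (18 h, 37 °C, 5% CO2) TRHR-Hek293 cells; 2 h calcium dye at 37 °C; compound in DMSO; 3-min kinetic fluorescence read.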

[13] = Human pregnane X receptor (PXR) small molecule agonists, qHTS cell viability counter screen (AID 1346977); also: nearly all actives have a fitted effect of over 50% in size; also: potency is read from the fitted curve at half-maximal effect
Method in brief: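 After a 5hr pre-incubation, PXR-Luc HepG2 cells received compounds plus positive control in DMSO and were kept 24hr at 37C. Cell viability was quantified by fluorescence from CellTiter-Fluor added for the final hour.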

[14] = Caspase-3/7 induction in HepG2 cells by small molecules, qHTS assay (AID 1346978); also: nearly all actives have a fitted effect of over 15% in size; also: potency is read from the fitted curve at half-maximal effect
Method in brief: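 Wild-type HepG2 cells, 2,000/well, settled 5 hr at 37 C and 5% CO2, then compound-treated for 17 hr; caspase-3/7 activity read by luminescent Caspase-Glo 3/7 after 30 min at room temperature.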

[15] = Caspase-3/7 induction in CHO-K1 cells by small molecules, qHTS cell viability counter screen (AID 1346979); also: nearly all actives have a fitted effect of over 35% in size; also: potency is read from the fitted curve at half-maximal effect
Method in brief: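 Multiplexed with Caspase-Glo 3/7 in CHO-K1 cells, this counter screen added CellTiter-Fluor after 16hr of compound exposure and recorded fluorescence 1hr later.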

[16] = Caspase-3/7 induction in CHO-K1 cells by small molecules, qHTS assay (AID 1346980); also: nearly all actives have a fitted effect of over 15% in size; also: potency is read from the fitted curve at half-maximal effect
Method in brief: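 Wild-type CHO-K1 cells exposed to compounds for 17hr at 37 C, 5% CO2. Caspase-3/7 activity then measured by Caspase-Glo 3/7 luminescence after 30min at room temperature.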

[17] = target: Estrogen receptor (Homo sapiens) (UniProt P03372); test: qHTS assay to identify small molecule agonists of the estrogen receptor alpha (ER-alpha) signaling pathway in the presence of an antagonist (AID 1259383; calls by dose curve; also: top concentration of the series differs between compounds; nearly all actives have a fitted effect of over 15% in size)
Estrogen receptor (Homo sapiens), sequence (P03372 whole entry, looked up): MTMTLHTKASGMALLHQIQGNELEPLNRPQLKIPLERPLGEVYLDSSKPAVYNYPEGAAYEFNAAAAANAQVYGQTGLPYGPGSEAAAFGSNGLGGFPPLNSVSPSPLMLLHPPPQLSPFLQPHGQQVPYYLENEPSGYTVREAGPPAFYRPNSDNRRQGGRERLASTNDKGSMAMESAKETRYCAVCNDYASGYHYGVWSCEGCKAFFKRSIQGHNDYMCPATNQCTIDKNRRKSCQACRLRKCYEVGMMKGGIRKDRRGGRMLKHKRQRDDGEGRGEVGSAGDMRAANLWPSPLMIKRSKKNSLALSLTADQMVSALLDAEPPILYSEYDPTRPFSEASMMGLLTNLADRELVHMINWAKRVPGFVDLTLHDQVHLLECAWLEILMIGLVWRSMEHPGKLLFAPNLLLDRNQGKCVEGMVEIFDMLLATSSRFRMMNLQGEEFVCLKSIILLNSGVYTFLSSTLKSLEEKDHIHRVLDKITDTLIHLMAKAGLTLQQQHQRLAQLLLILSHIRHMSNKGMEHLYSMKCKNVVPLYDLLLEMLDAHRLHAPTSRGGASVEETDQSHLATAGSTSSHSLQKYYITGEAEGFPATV
Method in brief: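 VM7Luc4E2 cells express endogenous full-length ER-alpha with an ERE-luciferase reporter and were hormone-deprived for 5 days. Compounds at 15 concentrations were added with 10.0nM ICI-182,780 for 22hr at 37C. Luminescence was read with ONE-Glo.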

[18] = qHTS assay to identify small molecule agonists or antagonists of the thyroid stimulating hormone receptor (TSHR) signaling pathway - wild type cell line counter screen (AID 1259384; calls by dose curve)
Method in brief: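 Wild-type Hek293 cells, 800/well, 18 h at 37C, then compound with Ro20-1724 for 30 min RT. cAMP by HTRF (cAMP-d2/anti-cAMP cryptate), 1 h RT, fluorescence read. 15 concentrations, triplicates.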

[19] = target: Thyrotropin receptor (Homo sapiens) (UniProt P16473); test: qHTS assay to identify small molecule antagonists of the thyroid stimulating hormone receptor (TSHR) signaling pathway (AID 1259385; calls by dose curve; also: nearly all actives have a fitted effect of over 20% in size; also: potency is read from the fitted curve at half-maximal effect)
Thyrotropin receptor (Homo sapiens), sequence (P16473 whole entry, looked up): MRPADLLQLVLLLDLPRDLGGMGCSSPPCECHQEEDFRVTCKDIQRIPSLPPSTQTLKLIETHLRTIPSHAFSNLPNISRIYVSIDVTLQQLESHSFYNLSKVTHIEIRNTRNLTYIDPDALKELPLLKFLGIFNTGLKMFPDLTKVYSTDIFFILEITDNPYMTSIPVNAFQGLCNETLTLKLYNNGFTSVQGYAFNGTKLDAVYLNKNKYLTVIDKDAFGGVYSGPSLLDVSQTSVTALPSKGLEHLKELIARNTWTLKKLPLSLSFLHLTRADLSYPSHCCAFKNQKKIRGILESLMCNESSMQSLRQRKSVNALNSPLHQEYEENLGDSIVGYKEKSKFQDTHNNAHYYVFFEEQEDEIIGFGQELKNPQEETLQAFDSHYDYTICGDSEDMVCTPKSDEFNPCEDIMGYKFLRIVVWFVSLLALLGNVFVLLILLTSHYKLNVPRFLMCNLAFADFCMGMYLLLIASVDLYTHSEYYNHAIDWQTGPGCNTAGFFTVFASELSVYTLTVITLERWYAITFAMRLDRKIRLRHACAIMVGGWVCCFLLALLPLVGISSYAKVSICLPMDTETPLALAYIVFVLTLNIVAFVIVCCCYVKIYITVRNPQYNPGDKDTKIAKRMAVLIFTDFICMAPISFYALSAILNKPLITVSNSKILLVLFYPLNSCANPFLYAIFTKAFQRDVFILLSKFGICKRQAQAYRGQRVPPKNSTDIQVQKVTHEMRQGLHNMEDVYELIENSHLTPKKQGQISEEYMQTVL
Method in brief: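 TSHR-HEK293 cells (800/well) plated 18 h, then compounds with Ro20-1724 and TSH at 1.5 ng/mL final, 30 min at room temperature. cAMP quantified by HTRF (cAMP-d2/anti-cAMP-cryptate, 1 h); 15 concentrations in triplicate.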

[20] = target: Progesterone receptor (Homo sapiens) (UniProt P06401); test: qHTS assay to identify small molecule antagonists of the progesterone receptor (PR) signaling pathway (AID 1346795; active = well fitted inhibition curve with a large enough effect in the signal ratio in the repeat runs, not every such curve was filed as active; the % refers to the signal ratio)
Method in brief: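 Screening used a GripTite HEK293T line with PR-responsive UAS-beta-lactamase. Cells were challenged with compound in the presence of 1 nM R5020 final for 16 hr at 37C; B/G FRET substrate, 2 hr room temperature, fluorescence.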
% is scaled to controls: 0 for no effect and ±100 for the full control effect.

CC1CCC(C(C)(C)O)CC1 (stereo not given)
inactive: Potency [1] | Potency [2] | Potency [3] | Potency [4] | outcome [5] | Potency [6] | Potency [7] | Potency [8] | Potency [9] | outcome [10] | Potency [11] | Potency [12] | Potency [13] | Potency [14] | Potency [15] | Potency [16]

Cc1cccc2c1ccc1ccccc12
inactive: Potency [1] | Potency [2] | Potency [3] | Potency [17] | outcome [5] | Potency [6] | Potency [7] | Potency [8] | Potency [9] | outcome [10] | Potency [11] | Potency [13] | Potency [14] | Potency [15] | Potency [16]

O=c1cc[nH]cc1
inactive: Potency [1] | Potency [2] | Potency [3] | Potency [18] | Potency [19] | Potency [4] | outcome [5] | Potency [6] | Potency [7] | Potency [8] | Potency [9] | outcome [10] | Potency [11] | Potency [12] | Potency [13] | Potency [14] | Potency [15] | Potency [16]

COC(=O)c1ccc([N+](=O)[O-])cc1
inactive: Potency [1] | Potency [2] | Potency [3] | Potency [18] | Potency [19] | Potency [4] | Potency [6] | Potency [7] | Potency [8] | Potency [9] | outcome [10] | Potency [11] | Potency [12] | Potency [13] | Potency [14] | Potency [15] | Potency [16]

O=C(CCCCCCCCc1cccnc1)N1CCC(C=C(c2ccccc2)c2ccccc2)CC1
inactive: Potency [2] | Potency [18] | Potency [19] | Potency [12] | Potency [14] | Potency [16]
active: Potency [1] 21.7 µM | Potency [3] 24.3 µM | Potency [6] 30.6 µM | Potency [7] 30.6 µM | Potency [8] 54.9 µM

CC(=O)[C@]1(O)Cc2c(O)c3c(c(O)c2[C@@H](O[C@H]2C[C@H](N)[C@H](O)[C@H](C)O2)C1)C(=O)c1ccccc1C3=O
active: Potency [1] 2.66 µM | Potency [4] 18.8 µM | Potency [7] 1.33 µM | Potency [13] 2.66 µM | Potency [14] 2.11 µM
inactive: Potency [2] | Potency [3] | Potency [17] | Potency [6] | Potency [8] | outcome [10] | Potency [11] | Potency [12]

CN(C)CCOc1ccc(/C(=C(/CCCl)c2ccccc2)c2ccccc2)cc1
active: Potency [1] 40.5 µM | Potency [3] 45.5 µM | Potency [19] 40.5 µM | Potency [6] 51 µM | Potency [7] 57.2 µM | Potency [13] 22.8 µM | Potency [14] 57.2 µM | Potency [15] 51 µM | Potency [16] 51 µM
inactive: Potency [2] | Potency [18] | Potency [8] | outcome [10] | Potency [11] | Potency [12]

CC1=CC[C@@H](C(C)(C)O)CC1
inactive: Potency [1] | Potency [2] | Potency [3] | Potency [18] | Potency [19] | outcome [5] | Potency [6] | Potency [7] | Potency [8] | Potency [9] | outcome [10] | Potency [12] | Potency [13] | Potency [14] | Potency [16]

CCOC(=O)[C@H](O)[C@@H](O)C(=O)OCC
inactive: Potency [1] | Potency [2] | Potency [3] | Potency [4] | outcome [5] | Potency [20] | Potency [6] | Potency [7] | Potency [9] | outcome [10] | Potency [11] | Potency [12] | Potency [13] | Potency [14] | Potency [15] | Potency [16]

COc1cc(C(C)C)ccc1C
inactive: activity change, negative = cytotoxicity [1] 2.27% [at 19 µM] | activation [2] 0.232% [at 19 µM] | activity change, negative = cytotoxicity [3] -0.566% [at 19 µM] | cAMP activity change [18] 3.96% [at 18.9 µM, active compounds read high] | activity change, negative = inhibition [19] -0.443% [at 19 µM] | activation [5] 2.45% [at 19 µM] | activity change, negative = inhibition [20] 2.91% [at 18.9 µM] | activity change, negative = cytotoxicity [6] -15.7% [at 18.9 µM] | activity change, negative = cytotoxicity [7] -8.49% [at 19 µM] | viability change, negative = cytotoxic [8] -0.209% [at 15.8 µM] | activity change, negative = cytotoxicity [9] 6.13% [at 15.8 µM] | activation [10] 5.38% [at 15.8 µM] | activity, negative = inhibition [11] -0.302% [at 10.5 µM] | activation [12] 0.0321% [at 11.8 µM] | activity change, negative = cytotoxicity [13] 1.46% [at 19 µM] | caspase activation [14] 0.0291% [at 19 µM] | activity change, negative = cytotoxicity [15] -7.98% [at 19 µM] | caspase-3/7 activation [16] -1.8% [at 19 µM]

CCCCCCCCc1ccc(Nc2ccc(CCCCCCCC)cc2)cc1
inactive: Potency [1] | Potency [2] | Potency [3] | Potency [18] | Potency [19] | outcome [5] | Potency [20] | Potency [6] | Potency [7] | Potency [8] | outcome [10] | Potency [11] | Potency [12] | Potency [13] | Potency [14] | Potency [16]

CC(CC(C)(C)C)CC(C)(C)CC(C)(C)C (stereo not given)
inactive: Potency [1] | Potency [2] | Potency [3] | Potency [18] | Potency [19] | Potency [4] | Potency [6] | Potency [7] | Potency [8] | Potency [9] | outcome [10] | Potency [11] | Potency [12] | Potency [13] | Potency [14] | Potency [15] | Potency [16]

Nc1cc([N+](=O)[O-])ccc1Cl
inactive: Potency [1] | Potency [2] | Potency [3] | Potency [18] | Potency [19] | Potency [4] | outcome [5] | Potency [6] | Potency [7] | Potency [8] | Potency [9] | outcome [10] | Potency [13] | Potency [14] | Potency [15] | Potency [16]

CN(C[C@@H](CC[N+]12CCC(C3CCCCC3)(CC1)CC2)c1ccc(Cl)c(Cl)c1)C(=O)c1cc(C(F)(F)F)cc(C(F)(F)F)c1
inactive: Potency [2] | Potency [18] | Potency [19] | Potency [8] | Potency [12] | Potency [14] | Potency [16]
active: Potency [1] 30.6 µM | Potency [3] 17.2 µM | Potency [6] 27.3 µM | Potency [7] 13.7 µM | Potency [15] 61.1 µM
